Bioassay records: PubChem, several laboratories
This is a sample that favours compounds with a hit; in the whole collection about 4.3% have one here.
FAS TE block – FAS thioesterase domain inhibitors, primary screen, biochemical, fluorescence intensity, uHTS. Fatty acid synthase (Homo sapiens), P49327. recombinant FAS-TE, OMFH fluorogenic substrate, fluorescence endpoint. inhibition, % at 15 µM. 360,000 tested, 0.67% active. AID 602261, 2012;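 active = compounds whose normalised, plate-corrected inhibition of enzyme fluorescence in the single-dose primary screen is 50% or more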;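 also: 0% = DMSO with enzyme and 100% = substrate without enzyme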
NR3A LBD binder – binders of NR3A ligand-binding domain, primary screen, biophysical, differential scanning fluorimetry, uHTS; Glutamate receptor ionotropic, NMDA 3A (GRIN3A) ligand-binding domain; NR3A LBD differential scanning fluorimetry, Tm shift; 0% = protein alone, 100% = glycine-bound protein; Tm shift relative to glycine control, % at 25 µM; 340,000 tested, 2.5% active;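 active = melting temperature shift of at least 10% of the positive control shift, at one fixed dose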
ADAM17 inh – ADAM17 inhibitors, primary screen, biochemical, QFRET; recombinant ADAM17, EDANS/DABCYL FRET peptide cleavage; inhibition, % at 6.95 µM; 370,000 tested, 0.83% active;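 active = inhibition above the mean of compounds lying between control limits plus 3 SD, set per campaign, cut at about 8.5% in these data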;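 also: 0% = DMSO-only wells as the low control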
ADAM10 inh – human ADAM10 inhibitors, primary screen, biochemical, QFRET, HTS. Disintegrin and metalloproteinase domain-containing protein 10 (Homo sapiens), O14672. recombinant ADAM10, EDANS/DABCYL FRET peptide cleavage, 3 h. inhibition, % at 7 µM. 370,000 tested, 0.62% active. AID 720582, 2013;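 active = inhibition above a per-campaign cutoff equal to the mean of compounds falling between control-based bounds plus 3 SD, cut at about 20% in these data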;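 also: 0% = DMSO wells while the 100% control is not disclosed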
HGIII-sPLA2 inh – human group III sPLA2 inhibitors, primary screen, biochemical, QFRET, BODIPY PC-A2 liposome substrate. Group 3 secretory phospholipase A2 (Homo sapiens), Q9NZ20. QFRET BODIPY PC-A2 liposome hydrolysis, fluorescence. inhibition, % at 12.2 µM. 370,000 tested, 0.56% active. AID 743126, 2013;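 active = inhibition above mean plus 3 SD of compounds lying within the high and low control bounds, cut at about 19% in these data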;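 also: 0% = median of test compound wells and 100% = no enzyme DMSO wells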
Target sequence (Q9NZ20 whole entry, looked up): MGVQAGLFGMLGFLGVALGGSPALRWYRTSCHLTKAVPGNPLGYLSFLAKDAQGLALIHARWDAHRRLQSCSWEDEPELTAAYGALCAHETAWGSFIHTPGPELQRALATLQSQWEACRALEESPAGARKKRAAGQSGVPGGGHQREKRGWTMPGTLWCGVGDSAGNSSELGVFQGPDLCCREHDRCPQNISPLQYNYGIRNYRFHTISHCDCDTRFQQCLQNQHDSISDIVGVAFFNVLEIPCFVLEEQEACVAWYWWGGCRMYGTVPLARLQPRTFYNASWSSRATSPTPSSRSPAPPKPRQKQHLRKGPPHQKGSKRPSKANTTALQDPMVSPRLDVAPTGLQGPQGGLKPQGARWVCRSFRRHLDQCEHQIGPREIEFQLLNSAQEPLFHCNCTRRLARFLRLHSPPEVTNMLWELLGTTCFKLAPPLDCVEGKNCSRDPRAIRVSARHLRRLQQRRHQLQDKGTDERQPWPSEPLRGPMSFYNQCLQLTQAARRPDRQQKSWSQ
* = called active by the depositor; nt = not tested or not shown.

SMILES | FAS TE block | NR3A LBD binder | ADAM17 inh | ADAM10 inh | HGIII-sPLA2 inh
CCc1nnc(NC(=O)c2sc3nc4cc(C)ccc4cc3c2N)s1 | -11 | 20* | -12 | -35 | 2
CC(C)(C)N1C(=O)c2ccc(C(=O)Nc3ccc(C(=O)O)cc3)cc2C1=O | 4 | 1 | -3 | -4 | -2
Cc1ccc(C(=O)Nc2nnc(-c3ccc(C(C)(C)C)cc3)s2)cc1 | -3 | 10* | -4 | -2 | -6
O=C(CSc1nnc(-c2cccnc2)n1C1CCCCC1)N1CCCC1 | nt | nt | 7 | -1 | 1
CCCCCCc1cc2cc(S(=O)(=O)c3ccc(F)cc3)c(=O)oc2cc1O | -12 | 1 | -77 | -278 | 3
CN1C(=O)Cc2cc(S(=O)(=O)N3CCN(c4cccc(C(F)(F)F)c4)CC3)ccc21 | 1 | 24* | 2 | 5 | -30
O=S(=O)(Nc1ccccc1-c1ccccc1)c1ccccc1 | 9 | 14* | -1 | -13 | -4
CCc1ccccc1OCC(=O)Nc1ccc(S(N)(=O)=O)cc1 | -4 | 3 | -3 | -8 | -8
c1ccc2c3c([nH]c2c1)-c1[nH]ncc1CC3 | -7 | 30* | -3 | -12 | -19
COc1cccc(C(=O)Nc2cc(NC(=O)c3cccs3)ccc2C)c1 | 5 | -1 | 1 | -2 | 5
O=C(Nc1cccc(NC(=O)c2nccc3ccccc23)c1)c1ccco1 | 6 | 19* | 4 | 9 | -5
Cc1cc(C)nc(N/N=C/c2ccccc2OCc2ccccc2)n1 | 4 | 12* | -1 | -2 | -12
COc1ccc(CNC(=O)C(c2ccncc2)N(C(=O)Cc2cccs2)c2ccccc2)cc1 (configuration not stated) | 0 | -1 | 0 | 4 | 13
O=C(COCc1ccccc1)N1CC[C@H]2[C@H](CCCN2Cc2cc(F)cc(F)c2)C1 | nt | nt | -1 | -4 | -2
CC(C)C(C#CC1CC1)N(Cc1ccc2c(c1)OCO2)C(N)=NC(=O)/C=C/c1ccccc1 (configuration not stated) | nt | nt | 3 | 5 | -8
COCCCn1c(-c2ccc(Cl)cc2)n[nH]c1=S | -12 | 0 | 1 | -2 | 14
Cc1cccc(NS(=O)(=O)c2ccc(NC(=O)CN(c3cc([N+](=O)[O-])ccc3C)S(C)(=O)=O)cc2)c1 | 26 | 22* | 14* | 36* | -106
COC(=O)c1cc(S(=O)(=O)N2CCN(C(C)=O)CC2)cn1C | nt | nt | 0 | 2 | 7
CS(=O)(=O)c1ccc2nc(NC(=O)c3cccc(NS(=O)(=O)c4ccc(F)c(F)c4)c3)sc2c1 | 6 | 26* | 0 | -8 | -36
COc1ccc(Cn2c(C(F)(F)F)ccc(C(N)=O)c2=O)cc1 | 3 | 1 | -47 | -140 | -3
Cc1cc(Nc2ccccc2)n(C(=O)c2ccccc2)n1 | 20 | 18* | 0 | 5 | 0
COc1ccc(/C=N/NC(=O)CCCOc2ccc(Cl)cc2Cl)cc1 | 32 | 16* | 1 | 6 | -3
Cc1ccc(-c2nn(-c3ccccc3)cc2C(=O)Nc2ccc(C)c(S(=O)(=O)N3CCOCC3)c2)cc1 | 41 | 8 | 4 | 10 | 1
CCOC(=O)[C@@]12CCC3=C1N(CCC3)C(=O)[C@H](CC(=O)NCc1ccc(C)o1)C2 | nt | nt | -3 | 2 | -7
COc1ccc(C(=O)Nc2cc3c(cc2OC)CCCC3)cc1Br | 34 | 11* | -4 | 1 | -2
O=C(c1ccc(F)cc1F)N1CCC(Oc2cccnc2)CC1 | nt | nt | 6 | 4 | 6
Cc1ccccc1Nc1nc(N)nc(COC(=O)c2cccc(S(=O)(=O)N(C)C)c2)n1 | 1 | -2 | 2 | 3 | -4
COc1ccc(CCNC(=O)Cn2ncc3c2-c2cc(C)ccc2OC3)cc1 | nt | nt | -1 | 1 | -8
